HTT ATP protect: protects HTT-Q103 PC12 cells, measured by ATP. PC12 HTT-Q103 induced, cytoprotection, ATP luminescence, 40 h. Potency, µM (doses to about 56.4 µM), without a hit: cytoprotection (ATP increase), usual class: activators. hit rate 0.14% among 230,000. AID 1471; note: potency is the fitted concentration of half-maximal effect; % of control where 0% means no effect; nearly all actives have a fitted effect of over 45% in size
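Compounds added alongside 100 nM tebufenozide, which induces toxic Q103 huntingtin exon 1-GFP in stable PC12 cells; surviving cells quantified by luminescent ATP measurement. Medium: phenol red-free DMEM, 5% equine and 5% calf serum.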
IMPase Li inh: cell-permeable IMPase inhibitors with lithium potentiation | hit rate 0.35% among 210,000 | AID 1457 | CHO-M1 cells, IP1 TR-FRET (IP-One), carbachol + lithium | Potency, µM (top dose mostly 59.4 µM), without a hit: at the highest dose activity, negative = IMPase inhibition, usual class: inhibitors;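 note: IP1 builds up when IMPase is blocked and the TR-FRET signal falls; potency is the fitted concentration of half-maximal effect; plate controls were basal vehicle for no effect and high inhibitor control for full effect; nearly all actives have a fitted effect of over 50% in size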
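CHO-M1, 2000 cells/well, 16–30 h culture; cpd + low Li+, 30 min 37C; lysis with d2-IP1/Eu-anti-IP1 Ab, 10 min RT; TR-FRET 665/620 ratio and 620 channel; AC50 via Hill.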
ALDH1A1 inh: blocks purified human ALDH1A1 activity. P00352. Purified ALDH1A1, NADH fluorescence, propionaldehyde substrate. Potency, µM (doses to about 75.3 µM), for the others: at the highest dose activity, negative = inhibition, most hits filed as inhibitors. hit rate 7.3% among 220,000. AID 1030; active = well fitted inhibition curve with a large enough effect, not every such curve was filed as active; inconclusive = small, poorly fitted or top-dose-only effect, or another doubt; inactive = no such curve, though single readings can be large or run the other way;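 note: potency is the fitted concentration of half-maximal effect; plate controls were no enzyme wells and a reference inhibitor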
Target sequence (P00352 whole entry, looked up): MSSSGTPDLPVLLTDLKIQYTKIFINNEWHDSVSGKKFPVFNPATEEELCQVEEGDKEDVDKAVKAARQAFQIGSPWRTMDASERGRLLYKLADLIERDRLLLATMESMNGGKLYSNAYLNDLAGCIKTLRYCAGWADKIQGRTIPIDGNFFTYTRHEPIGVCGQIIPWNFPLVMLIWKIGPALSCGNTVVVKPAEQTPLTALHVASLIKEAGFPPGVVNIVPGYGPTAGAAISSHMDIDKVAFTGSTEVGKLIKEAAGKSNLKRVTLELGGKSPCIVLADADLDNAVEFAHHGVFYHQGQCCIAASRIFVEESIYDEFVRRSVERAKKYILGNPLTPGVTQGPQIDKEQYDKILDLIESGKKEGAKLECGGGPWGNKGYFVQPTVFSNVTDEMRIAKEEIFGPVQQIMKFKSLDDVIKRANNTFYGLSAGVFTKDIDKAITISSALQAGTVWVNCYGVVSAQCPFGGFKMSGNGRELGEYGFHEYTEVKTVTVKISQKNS
HPGD inh: inhibitors of human 15-hydroxyprostaglandin dehydrogenase (HPGD); hit rate 4.3% among 150,000; purified HPGD, NADH fluorescence kinetic, PGE2 substrate; P15428; Potency, µM, without a hit: top-dose activity change, negative = inhibition, usual class: inhibitors; active = well fitted inhibition curve with a large enough effect, not every such curve was filed as active; inconclusive = small, poorly fitted or top-dose-only effect, or another doubt; inactive = no such curve, though single readings can be large or run the other way; note: potency is the fitted concentration of half-maximal effect; % is set by controls: 0 for no effect and ±100 for the full control effect
Target sequence (P15428 whole entry, looked up): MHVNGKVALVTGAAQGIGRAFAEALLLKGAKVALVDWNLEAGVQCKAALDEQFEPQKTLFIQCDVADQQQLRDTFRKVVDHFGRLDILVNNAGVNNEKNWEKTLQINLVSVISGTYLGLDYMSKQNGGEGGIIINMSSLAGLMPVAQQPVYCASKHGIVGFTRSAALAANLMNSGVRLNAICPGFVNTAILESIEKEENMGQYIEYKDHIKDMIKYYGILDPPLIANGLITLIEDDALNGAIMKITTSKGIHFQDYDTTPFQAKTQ
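NADH formation kinetics: reaction with 30 uM PGE2 and 1 mM NAD+ (final), 20 nM enzyme, Tris-HCl pH 8 with Tween 20, after 15 min compound preincubation at room temperature. Fluorescence change, last versus first of five reads.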
HttQ103 aggreg: mutant huntingtin aggregation inhibition. PC12 HttQ103-GFP aggregates, Acumen cytometry, 40 h. hit rate 1.1% among 220,000. AID 1688. Potency, µM (doses to about 46.1 µM), inactives show at the top dose activity change, negative = inhibition, actives largely listed as inhibitors; note: potency is the fitted concentration of half-maximal effect; % is set by controls: 0 for no effect and ±100 for the full control effect; nearly all actives have a fitted effect of over 60% in size
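PC12 cells stably carrying ecdysone-inducible HTT exon 1 Q103–GFP were induced with tebufenozide (100 nM final) and treated with library compounds in titration. GFP aggregates in lysates were counted by laser scanning cytometry.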
IMPase cell inh: membrane-permeable compound that blocks inositol monophosphatase. 120,000 tested, under 10 active. P97697. CHO-M1 cells, IP1 accumulation, HTRF TR-FRET ratio. inhibition (IP1 accumulation), % at 46.1 µM; active = well fitted curve in the direction sought with a large enough effect in the signal ratio, not every such curve was filed as active; inconclusive = small, poorly fitted or top-dose-only effect, or a change in a side signal; inactive = no such curve, though single readings can be large or run the other way; the % refers to the signal ratio;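 note: cells stimulated with carbachol in lithium chloride buffer; plate controls were DMSO basal wells for no effect and reference inhibitor wells for full effect; higher means more IMPase inhibition seen as more IP1 and lower FRET ratio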
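Cellular IMPase inhibition is scored as a rise in cytosolic IP1, detected by competitive TR-FRET between d2-labelled IP1 and a europium anti-IP1 antibody. M1-expressing CHO cells were stimulated with carbachol for 30 min at 37C, with lithium (50 mM LiCl) present in the buffer.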
* = called active by the depositor; ? = inconclusive; . = no result shown; [ ] = remark or other dose. An excerpt weighted towards active compounds, which were near 9.4% of everything screened. Unless noted, calls come from the whole dose curve; as a rule, active = well fitted curve in the direction sought with a large enough effect; inconclusive = small, poorly fitted or top-dose-only effect, or another doubt; inactive = no such curve, though single readings can be large; an effect the other way counts as inactive or inconclusive.

SMILES	HTT ATP protect	IMPase Li inh	ALDH1A1 inh	HPGD inh	HttQ103 aggreg	IMPase cell inh
O=C(Oc1ccc2c(-c3ccccc3)cc(=O)oc2c1)C1CCCCC1	-53%	13%[38.3 µM]	2.2µM*	?	?	-3
COC(=O)[C@@H](NC(=O)c1cc(-c2ccccc2)nc2ccccc12)c1ccccc1	-21%[1.9 µM]	.	.	.	.	.
CCOC(=O)CNC(=O)O[C@H]1C(=O)c2cc(OC)ccc2O[C@@H]1c1ccc(OC)c(Br)c1	4%	-1%	-3%	-9%	.	.
COc1ccc(NC(=O)CSc2nc(-c3ccccc3)[nH]c2-c2ccccc2)cc1OC	.	.	.	.	.	5
COc1cc(OC)cc(C(=O)NC(=S)N2CCCCCC2)c1	1%[10 µM]	5%	3%	.	-24%[9.22 µM]	.
CCCCC(=O)NNC(=S)NC(=O)c1ccc(C)cc1	-4%[10 µM]	8%	25µM*	.	-12%[9.22 µM]	.
CCOC(=O)c1sc(N)nc1-c1ccccc1	2%[10 µM]	4%	?	-27%	-34%	-5
CN(c1ccc(OCC(=O)OCC(=O)Nc2ccccc2)cc1)S(=O)(=O)c1cccs1	-80%[1.9 µM]	-4%	-8%	-16%	1.3µM*	12
CCOc1ccc(-n2c(C)cc(C(=O)CCl)c2C)cc1	-47%	14%	0.11µM*	.	-20%	.
CCc1oc(C(=O)OC)cc1CSC(=N)N	11%[10 µM]	.	.	.	26%[9.22 µM]	.
CC(=O)OC1CC[C@]2(C)C(CC(OC(C)=O)[C@]3(C)C2CC[C@@]2(C)C(c4ccoc4)OC(=O)C4O[C@]432)C1(C)C (stereo partly drawn)	-33%	-9%	-5%	-6%	.	.
O=C(CSc1nc(O)c(C/C=C/c2ccccc2)c(=O)[nH]1)Nc1cccc(F)c1	.	.	.	.	.	-4
O=c1[nH]c(=O)n(-c2ccc(F)cc2)c2c1C(C(F)(F)F)(C(F)(F)F)N=C(c1ccc(F)cc1)N2	14%[10 µM]	-6%	2%	-6%	3.2µM*	.
CC1=CC(c2ccccc2)n2nc(NS(=O)(=O)c3ccc(C)cc3)nc2N1 (stereo not drawn)	-20%	.	0.63µM*	?	?	-16
N#CCCn1c(=O)cnc2cnc(Oc3ccccc3)nc21	-2%	15%	-2%	.	.	.
O=C(Nc1nc2ccc(Cl)cc2s1)[C@@H]1CCCN1C(=O)c1cccs1	16%[10 µM]	-3%	25µM*	?	?	.
COc1ccc(NS(=O)(=O)c2ccc(S(=O)(=O)N3CCCC3)cc2)cc1	19%	18%[38.3 µM]	1µM*	-4%	-23%	8
COc1ccc(S(=O)(=O)NCC2CCCN(C(=O)c3cccnc3)C2)cc1 (stereo not drawn)	20%[10 µM]	0%	?	.	10%[9.22 µM]	.
O=[N+]([O-])c1cccc(/C=N\NC2=CS(=O)(=O)C=C2)c1	6%[10 µM]	2%	-2%[13.5 µM]	-9%	.	.
COC(=O)/C(=C1/Oc2cc(C)oc(=O)c2S1)C(F)(F)F	-80%[10 µM]	-21%	0%	7.9µM*	?	-3
CC(C)(C)c1ccc(C(=O)Nc2ccc(C=C(C#N)C#N)cc2)cc1	-22%[10 µM]	-3%	4µM*	-16%	16%	.
O=C(NCc1ccco1)c1csc2c1CCCCC2	-9%	43%[38.3 µM]	?	6.3µM*	-3%	2
COc1ccc(OC)c(CN2CCN(C(=O)c3cccs3)CC2)c1	-6%	7%[38.3 µM]	-16%	-7%	-11%	2
COc1ccc(CNC(=O)CN(Cc2ccc(Cl)cc2)S(=O)(=O)c2ccccc2)cc1	-34%	23%[38.3 µM]	2.2µM*	3%	?	5
Cc1sc2nc(SCC(=O)N3CCCCC3)[nH]c(=O)c2c1C	-18%[1.9 µM]	4%	?	16µM*	-6%	10
SMILES	HTT ATP protect	IMPase Li inh	ALDH1A1 inh	HPGD inh	HttQ103 aggreg	IMPase cell inh
CN[C@@H](c1ccncc1)[C@@H](NC)c1ccncc1	-9%[10 µM]	7%	3%[13.5 µM]	-8%	.	.
Cc1cc2nc(SCC(=O)Nc3nonc3C)c3c(c2cc1C)CCCC3	3%	6.3µM*	13%	-19%	17%	-19
COC(=O)[C@@]1(Cc2ccc(OC)cc2)[C@H]2c3cc(C(=O)N4CCCC4)n(Cc4nc5ccccc5[nH]4)c3C[C@H]2CN1C(=O)c1ccccc1	-34%	2%	?	?	.	.
Cc1ccc(S(=O)(=O)OCC(=O)O)cc1	11%[10 µM]	1%	-6%[13.5 µM]	-1%	.	.
CC1(C)CC(=O)C(C=Nc2cccnc2)=C(O)C1	-44%	0%[38.3 µM]	7.9µM*	-5%	?	5
O=C(N/N=C/c1ccc(O)cc1O)c1cc(-c2ccccc2)n[nH]1	.	.	?	-24%	.	.
Nc1ccccc1S[C@@H](C[N+](=O)[O-])c1ccc2c(c1)OCO2	4%[10 µM]	11%	3.5µM*	3.2µM*	.	.
O=C(CC1(O)C(=O)N(CCc2ccccc2)c2ccccc21)c1ccccn1 (stereo not drawn)	-36%	-1%	?	.	8%	.
COC(=O)c1c(N2C(=O)CC(Sc3ccccc3C(=O)O)C2=O)sc(C)c1C (stereo not drawn)	-32%[10 µM]	-5%	-1%	.	-36%[9.22 µM]	.
COC(=O)[C@@H]1CC[C@H](C)[C@@H](c2ccc(C)cc2)N1C(=O)c1ccc(/C=N\OC[C@@H](C)[C@H](OCc2ccccc2)C(C)C)cc1	-40%[10 µM]	.	6%[13.5 µM]	.	.	.
Cn1c(=O)n(C)c2cc(N3CCOCC3)c(NS(=O)(=O)c3ccc(Br)cc3)cc21	.	.	.	.	.	9
NS(=O)(=O)c1ccc(NC(=S)NCc2ccc(Cl)cc2)cc1	9%	4%[38.3 µM]	22µM*	20µM*	5%	7
O=C(OCc1nnn(Cc2ccccc2)c1-c1c(COC(=O)c2ccccc2)nnn1Cc1ccccc1)c1ccccc1	14%[10 µM]	.	.	.	-28%[9.22 µM]	.
CCN(CC)CC(=O)NN=C(c1ccccc1)c1ccccc1	3%	17%[38.3 µM]	?	-5%	15%	11
CCC(=O)c1ccc(OCC(=O)c2ccc3c(c2)NC(=O)CO3)cc1	-4%[10 µM]	.	4%	.	-11%[9.22 µM]	.
